The supplement of paper PMC10338343
± gives the standard deviation.

What follows are sequences tested on MILI (PIWIL2) piRISC loaded with L1MC piRNA (26 nt) (assay: pre-steady-state target cleavage rate (min^-1); guide: L1MC piRNA 5'p-UAACUAAAUACUAUGCAAGCUGUAGG; MIWI and MILI are mouse PIWI proteins and EfPiwi is from a freshwater sponge; tags in brackets are library labels; higher = faster piRNA-guided slicing of the target). Settings: auxiliary factor: none (no GTSF1).
How it was run: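 Active affinity-purified piRISC carrying one synthetic guide (1 nM) was mixed with a transcribed, DNA-blocked target RNA library […] in HEPES–potassium acetate buffer at 33 °C for 0–8 or 0–960 min, with or without 500 nM GTSF1 partner protein. Uncleaved targets were then sequenced and normalised to depth and to weakly complementary targets. Three trials were pooled, and k3 was capped at 0.0001 min^-1. A burst-and-steady-state fit was applied to obtain the pre-steady-state cleavage rate.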
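Further: 1 nM active piRISC with 0.1 nM target library at 33 °C single turnover.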

Q: UCCUGGAUGUCGAUGCAUAGUACUUAGUUA was tested. Which “pre-steady-state target cleavage rate” value did it give?
A: 0.0058 ± 0.0019

Q: With UCCUGGAUGAGCUUGGAUAGUUUUUAGUUA as the sequence, how does the “pre-steady-state target cleavage rate” value read?
A: 0.00424 ± 0.0026

Q: Which “pre-steady-state target cleavage rate” value does the source give for UCCUGGAUGUCGUUGCAGAGUAUUUAGUUA here?
A: 0.0038 ± 0.0022

Q: How did the “pre-steady-state target cleavage rate” value turn out when UCCUGGAUGUCGAUGCAUAGUCUUUAGUUA was run?
A: 0.00627 ± 0.002

Q: With UCCUGGUACUGCUUGCAUAGUUUUUAGUUA as the sequence, how does the “pre-steady-state target cleavage rate” value read?
A: 0.00996 ± 0.0046

Q: UCCUGGAUGUGCUUGCAAAGUAAUUAGUUA was tested. Which “pre-steady-state target cleavage rate” value did it give?
A: 0.00395 ± 0.0028

Q: With UCCUGGAUCAGCUAGCAUAGUAUUUUGUUA as the sequence, how does the “pre-steady-state target cleavage rate” value read?
A: 0.00333 ± 0.0023

Q: With UCCUGGUACAGGUUGCAUAGUAUUUUGUUA as the sequence, how does the “pre-steady-state target cleavage rate” value read?
A: 0.0111 ± 0.0045

Q: With UCCUGGAUGUCGUUGCAUAGUUAUUUAGUUA as the sequence, how does the “pre-steady-state target cleavage rate” value read?
A: 0.00324 ± 0.003

Q: For UCCUGGAACAGCUUGGUUAGUAUUUAGUAA, which “pre-steady-state target cleavage rate” value is on record?
A: 0.00709 ± 0.0024

Q: Which “pre-steady-state target cleavage rate” value does the source give for UCCUGGAUGUCGAUGCAUAGUAAUUUAGUUA here?
A: 0.00496 ± 0.0023

Q: With UCCUGGAUGAGCUUGCAUAGUUAUUUAGUUA as the sequence, how does the “pre-steady-state target cleavage rate” value read?
A: 0.00489 ± 0.0022

Q: For UCCUGGAUCAGCUUGCAUAGAUAUUUAGUUA, which “pre-steady-state target cleavage rate” value is on record?
A: 0.00307 ± 0.0026

Q: With UCCUGGAUGAGCUUUCAUAGUAUUUAGUUA as the sequence, how does the “pre-steady-state target cleavage rate” value read?
A: 0.00493 ± 0.0026

Q: With UCCUGGAACAGCUUCGUUAGUAUUUAGUUA as the sequence, how does the “pre-steady-state target cleavage rate” value read?
A: 0.00414 ± 0.0022

Q: For UCCUGGAUGUGCUUGGAUAGUAAUUAGUUA, which “pre-steady-state target cleavage rate” value is on record?
A: 0.00472 ± 0.0026

Q: UCCUGGAUGACCUUGCAUACUAUUUAGUUA was tested. Which “pre-steady-state target cleavage rate” value did it give?
A: 0.00358 ± 0.0034

Q: With UCCUGGUAGUGCUUGCAUAGUAUUUAGUUA as the sequence, how does the “pre-steady-state target cleavage rate” value read?
A: 0.00947 ± 0.0025

Q: With UCCUGGAUGUCCUUGCAUAGUAUAUAGUUA as the sequence, how does the “pre-steady-state target cleavage rate” value read?
A: 0.00505 ± 0.0026

Q: How did the “pre-steady-state target cleavage rate” value turn out when UCCUGGAUGUCGAAGCAUAGUAUAUAGUUA was run?
A: 0.00342 ± 0.0022

Q: UCCUCCUUCAGCUAGCAUAGUAUUUAGUUA was tested. Which “pre-steady-state target cleavage rate” value did it give?
A: 0.00519 ± 0.0022

Q: With UCCUGGAACAGCUUGGUAAGUAUUUAGUAA as the sequence, how does the “pre-steady-state target cleavage rate” value read?
A: 0.00425 ± 0.0016

Q: With UCCUGGAUGUCGUUGCCUAGUAUUUAGUUA as the sequence, how does the “pre-steady-state target cleavage rate” value read?
A: 0.00949 ± 0.0028

Q: With UCCUGGAUCAGCUAGCAUAGUAUUUAGAUA as the sequence, how does the “pre-steady-state target cleavage rate” value read?
A: 0.00275 ± 0.0026

Q: UCCUGGAACACGAUGCAUAGUAUUUAGUAA was tested. Which “pre-steady-state target cleavage rate” value did it give?
A: 0.00313 ± 0.0029

Q: Which “pre-steady-state target cleavage rate” value does the source give for UCCUGGAACAGCUUGCAAAGUUUUUAGUUA here?
A: 0.0029 ± 0.0026

Q: For UCCUGGAUGUCGUUGCAUAGUAUUUAGUGUA, which “pre-steady-state target cleavage rate” value is on record?
A: 0.00477 ± 0.0035

Q: For UCCUGGAUGUGCAUGCAUAGUAAUUAGUUA, which “pre-steady-state target cleavage rate” value is on record?
A: 0.00833 ± 0.002

Q: For UCCUGGAUCAGCUUGCAUUGUUUUUAGUUA, which “pre-steady-state target cleavage rate” value is on record?
A: 0.00431 ± 0.0023

Q: UCCUGGUACAGCAUGGAUAGUAUUUAGUUA was tested. Which “pre-steady-state target cleavage rate” value did it give?
A: 0.0172 ± 0.0046

Q: How did the “pre-steady-state target cleavage rate” value turn out when UCCUGGAACAGCUAGCAUAGUAUAUAGUUA was run?
A: 0.00524 ± 0.0027

Q: Which “pre-steady-state target cleavage rate” value does the source give for UCCUGGAUGUGCUUGGAUAGUUUUUAGUUA here?
A: 0.00414 ± 0.0024

Q: Which “pre-steady-state target cleavage rate” value does the source give for UCCUGGAUGUCCUUGGAUAGUAUUUAGUUA here?
A: 0.00762 ± 0.0021

Q: UCCUGGAUGUCGUUGCAUAGUCAUUUAGUUA was tested. Which “pre-steady-state target cleavage rate” value did it give?
A: 0.00434 ± 0.0028

Q: For UCCUGGAUGUCCUUGCAAUGUAUUUAGUUA, which “pre-steady-state target cleavage rate” value is on record?
A: 0.00626 ± 0.0014

Q: For UCCUGGAUGUCGUUGCUUAGUAUUUUGUUA, which “pre-steady-state target cleavage rate” value is on record?
A: 0.00381 ± 0.0029

Q: How did the “pre-steady-state target cleavage rate” value turn out when UCCUGGAUGUCCUUGCAUAGUAUUGUAGUUA was run?
A: 0.0041 ± 0.003

Q: Which “pre-steady-state target cleavage rate” value does the source give for UCCUGGAUGUGGUUGCAUAGAAUUUAGUUA here?
A: 0.00318 ± 0.0028

Q: UCCUGGAUGUGCUUGCAUUGUUUUUAGUUA was tested. Which “pre-steady-state target cleavage rate” value did it give?
A: 0.00335 ± 0.0032

Q: For UCCUGGUACAGCUUGGUAAGUAUUUAGUUA, which “pre-steady-state target cleavage rate” value is on record?
A: 0.00809 ± 0.0033
